Rows were chosen to be rich in hits. Some 2.9% of all compounds tested hit in one or more screens of this group.
DRD3 antagonist = qHTS of D3 Dopamine Receptor Antagonist: qHTS | D(3) dopamine receptor (Homo sapiens), P35462 | D3R cells, DiscoveRx beta-arrestin luminescence, antagonist mode; active compounds read low | max response, negative = inhibition, % | hit rate 2.5% among 360,000; in the data active means max response below about -50%; inconclusive means no clear call, values can overlap the other calls; further: on the % scale 0 is the no-effect control and ±100 the full control effect
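Cells plated overnight at 1500 cells/well, then exposed to library compounds with dopamine controls for 90 minutes at 37 degrees C. DiscoveRx reagent added for 30–60 minutes at room temperature; luminescence read, quantitative HTS format.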
TRPML1 inh = qHTS for Inhibitors of the Human Mucolipin Transient Receptor Potential 1 (TRPML1); Mucolipin-1 (Homo sapiens), Q9GZU1; TRPML1-inducible cells, Ca2+ dye fluorescence, FDSS; active compounds read low; inhibition of EC80 agonist-evoked calcium signal; activity change, negative = inhibition, % (no concentration beside the values); hit rate 0.02% among 390,000; in the data active means activity change below about -50%; inconclusive means between about -30% and that limit;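 further: stimulus is agonist 54-4 at its EC80 concentration; on the % scale 0 is the no-effect control and ±100 the full control effect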
Target sequence (Q9GZU1 whole entry, looked up): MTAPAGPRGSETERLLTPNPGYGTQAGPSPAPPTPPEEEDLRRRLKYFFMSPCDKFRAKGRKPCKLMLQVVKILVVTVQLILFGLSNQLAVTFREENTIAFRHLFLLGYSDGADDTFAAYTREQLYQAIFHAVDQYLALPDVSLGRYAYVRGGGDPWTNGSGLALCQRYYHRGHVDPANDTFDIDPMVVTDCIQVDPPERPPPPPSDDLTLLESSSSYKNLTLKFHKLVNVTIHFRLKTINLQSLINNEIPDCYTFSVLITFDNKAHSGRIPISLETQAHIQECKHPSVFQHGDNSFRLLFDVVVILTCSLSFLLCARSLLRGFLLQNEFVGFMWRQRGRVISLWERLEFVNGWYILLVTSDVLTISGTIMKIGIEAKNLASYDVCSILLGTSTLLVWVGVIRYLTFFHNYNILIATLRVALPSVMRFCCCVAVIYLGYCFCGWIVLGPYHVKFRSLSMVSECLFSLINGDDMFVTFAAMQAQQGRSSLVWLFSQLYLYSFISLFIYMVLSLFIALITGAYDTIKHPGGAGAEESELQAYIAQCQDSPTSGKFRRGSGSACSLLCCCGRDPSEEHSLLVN
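Calcium fluorescence in TRPML1-DL cells induced overnight with Tet: a 110 s read after compound pin addition, then a 110 s antagonist read after challenge with 54-4 at 4 uM final (EC80).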
TRPML1 ag = qHTS for Agonists of the Human Mucolipin Transient Receptor Potential 1 (TRPML1); Mucolipin-1 (Homo sapiens), Q9GZU1; TRPML1-expressing cells, Ca2+ dye fluorescence, FDSS; activation, % (concentration not given with the values); hit rate 0.12% among 410,000; AID 624414, 2012; in the data active means activation above about 50%; inconclusive means mostly about 30% to 49%; further: 0% is about no effect
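Tetracycline-induced TRPML1-DL cells are seeded and incubated overnight before loading with a no-wash Ca2+ dye and quencher. Agonist activity is taken from the 110 s fluorescence read following compound pin-transfer on an FDSS, before EC80 54-4 challenge.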
D3 ag = qHTS of D3 Dopamine Receptor Agonist: qHTS | D(3) dopamine receptor (Homo sapiens), P35462 | D3R DiscoveRx beta-arrestin cells, luminescence, 90 min | max activation, % | hit rate 0.58% among 410,000 | AID 652048, 2013; in the data active means max activation above about 30%; further: 0% is about no effect
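Agonist-mode cell screen: cells plated at 1500/well and incubated overnight at 37 °C, then exposed to library compounds for 90 min at 37 °C. Detection reagent was added for 30–60 min at room temperature, and luminescence was read.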
Starred values were filed as active, the others as inactive; ? = inconclusive; nt = no result shown.

SMILES	DRD3 antagonist	TRPML1 inh	TRPML1 ag	D3 ag
O=C(CCCc1nc(-c2ccc(Cl)cc2)no1)NCC1CCCO1 (configuration not stated)	7	1	-1	34*
COc1ccc(OC)c(CC(=O)Nc2ccc3c(c2)c(=O)n(C)n3Cc2cccc(C(F)(F)F)c2)c1	-52*	18	0	-19
Cc1ccc(CN2CC(N3CCN(C4CCN(C)CC4)CC3)CS2(=O)=O)cc1 (configuration not stated)	?	nt	0	-5
CN(CCO)c1nc(-c2cccs2)nc2ccccc12	nt	nt	0	nt
Cc1cccc(NC(=O)CSc2nccn2Cc2ccc(F)cc2)c1C	nt	12	1	3
CC(C)Oc1ccc(C(=O)N(Cc2ccc(N(C)C)cc2)Cc2ccco2)cc1	nt	-19	0	1
COC(=O)c1ccc(CN2CCC(CO)(CCOc3ccccc3)CC2)cc1	?	6	1	-16
Cn1cccc1/C=N\NC(=O)C1COc2ccccc2O1 (configuration not stated)	1	-7	85*	-4
CC(=O)c1c(C)[nH]c(C(=O)NCCN2CCC(C)CC2)c1C	-51*	0	0	-19
O=C(CN1C2CCCC1CC(NC(=O)C1CCCCC1)C2)Nc1ccccc1 (configuration not stated)	2	-2	0	-8
Cc1ccc(C)c(-c2cc(C(=O)Nc3sc(C)c(C)c3C(N)=O)c3ccccc3n2)c1	15	-9	1	46*
NC[C@@H]1CC[C@@H](N)[C@@H](O[C@H]2[C@H](O)[C@@H](O[C@H]3O[C@H](CO)[C@@H](O)[C@H](N)[C@H]3O)[C@H](N)C[C@@H]2N)O1	nt	nt	nt	-8
O=[N+]([O-])c1ccc(Nc2nc(NCCO)nc(N3CCCC3)n2)cc1	-10	1	-1	9
COC(=O)c1c(NS(=O)(=O)c2cccs2)sc2c1CCCC2	-57*	0	2	-4
Cc1ccc(NC(=O)CN(C)C(=O)COc2cc(F)ccc2[N+](=O)[O-])cc1	-53*	4	0	-17
COC1=C(Br)C(=O)c2nc(C)ccc2C1=O	-119*	0	0	-17
CCOc1ccccc1C(=O)NC1CCN(Cc2ccccc2)CC1	-73*	9	0	-11
NS(=O)(=O)Nc1c(Br)cc(Br)c2cccnc12	nt	-9	2	nt
CNc1nc(-c2ccccc2)c(-c2ccccc2)s1	nt	nt	-1	nt
O=C(C[n+]1cccc(Br)c1)c1ccc(O)c(O)c1	nt	nt	0	nt
c1cncc(-c2nnc(-c3ccco3)o2)c1	-108*	-4	0	2
Cc1noc(C)c1S(=O)(=O)NCCc1csc2nc(-c3ccc(F)cc3)nn12	nt	-22	0	-2
COC(=O)c1c(-c2ccc(OC)cc2)sc2ccc(OC)cc12	78	11	0	58*
N#CCCN1CCN(S(=O)(=O)c2ccc(S(=O)(=O)N3CCCCCC3)cc2)CC1	-11	-3	0	-9
COc1ccc(NC(=O)CSc2nc(-c3cccs3)cc(C(F)(F)F)n2)cc1OC	nt	-15	0	1
SMILES	DRD3 antagonist	TRPML1 inh	TRPML1 ag	D3 ag
O=C(OC[C@H]1O[C@](O)(COC(=O)c2cccnc2)[C@@H](OC(=O)c2cccnc2)[C@@H]1OC(=O)c1cccnc1)c1cccnc1	nt	nt	nt	-8
N#Cc1c(N)nc(SCc2ccncc2)c(C#N)c1-c1cccs1	38	-5	0	23
O=c1[nH]c2c(-c3nc(-c4ccc(F)cc4)cs3)c(O)cn2c2ccc(Br)cc12	nt	nt	0	nt
CC(=O)c1nnn(-c2nc(C#N)nc(N3CCOCC3)n2)c1C	nt	nt	-1	nt
Cc1ccc(-c2noc(C3CC(=O)N(c4ccc5c(c4)OCCO5)C3)n2)cc1 (configuration not stated)	nt	-7	1	6
Cc1cccc(CN2CCCC(C(=O)N3CCc4ccccc4C3)C2)c1 (configuration not stated)	45	19	0	1
Cc1ccccc1OCCCN1CCCC1	-60*	2	-1	-44
O=C(c1cccc(F)c1)N1CCC(N2CCCCCC2)CC1	-74*	1	0	3
O=C(NC(NC(=S)Nc1c(Cl)cccc1Cl)C(Cl)(Cl)Cl)OCc1ccccc1 (configuration not stated)	-69*	29	3	-17
C[C@@H]1CN([C@H](C)CO)C(=O)CCCn2nncc2CO[C@H]1CN(C)C(=O)Nc1ccc2c(c1)OCO2	?	-10	0	-8
Cc1ccc(N2CC3=C(C2=O)C(c2ccc(Br)cc2)NC(=O)N3C)cc1 (configuration not stated)	nt	32	1	6
CCOC(=O)C(=CNc1ccc2c(c1)c1ccccc1n2CC)C(=O)OCC	134	24	1	66*
c1ccc(CCCCN2CCN=C2Nc2ccccc2)cc1	4	48	0	-32
O=C(Nc1ccc(N2CCN(C(=O)c3ccccc3)CC2)cc1)c1ccc2c(c1)OCCO2	43	-7	1	27
COc1ccc(CCN2CC(C(=O)Nc3cccc(C(C)=O)c3)CC2=O)cc1OC (configuration not stated)	-61*	-12	1	16
COC(=O)c1cc2occc2n1CC(=O)Nc1ccc(N(C)C)cc1	nt	11	0	6
Cc1c(Nc2cc(Cl)c3nonc3c2[N+](=O)[O-])c(=O)n(-c2ccccc2)n1C	-101*	1	5	-21
COc1cccc(C(=O)NCCCN2CCN(CCCNC(=O)c3cccc(OC)c3)CC2)c1	-3	-5	1	-1
COc1cc2sc3ccc(C#Cc4ccc(N)cc4)cc3c(=O)c2cc1OC	6	-19	1	35*
CC(=O)c1ccc(S(=O)(=O)NCC(=O)N2CCN(C/C=C/c3ccccc3)CC2)cc1	-11	1	0	43*
O=C(NCc1ccc(F)cc1)c1cccc2c1C(=O)c1ccc(N3CCC(Cc4ccccc4)CC3)cc1S2(=O)=O	0	6	4	43*
C=CCN1[C@@H](Cc2ccccc2)COCCS1(=O)=O	-50*	29	-1	-25
CCn1cc(CCC(=O)NC(C)c2ccccc2)c2ccccc21 (configuration not stated)	-55*	-2	0	0
COc1ccc(NC(=O)C(C)n2nc(-c3ccc(C)c(C)c3)ccc2=O)cc1OC (configuration not stated)	nt	39	0	9
O=C1c2sc3nc4ccccc4n3c2C(=O)N1c1ccccc1Cl	-87*	12	1	-3
COc1ccc(Br)cc1/C=N/NC(=O)CNC(=O)/C=C/c1ccccc1	-67*	-5	3	-11
COc1cc(NCCCCCCCN)c2ncccc2c1	-20	-17	-1	-3

Screens (PubChem BioAssay)
